PRMT1 inh: blocks human protein arginine methyltransferase 1; recombinant PRMT1, activity-based probe fluorescence polarization; inhibition, % at 2.79 µM; 370,000 compounds, 1.3% hits; AID 652257;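 active means inhibition above about 21% made by adding two undisclosed values, limit read from the data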
TLR9-MyD88 inh: TLR9-MyD88 interaction inhibition; 340,000 compounds, 0.21% hits; inhibition, % at 4.98 µM; Q9NR96+Q99836; CHO BLA complementation TLR9-MyD88, CCF4 FRET ratio;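 active means inhibition above the mean over all tested compounds plus 3 SD, cut at about 21% in these data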;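 further: 0% = DMSO only wells and 100% = clavulanate BLA inhibitor control wells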
TLR4-MyD88 BLA: TLR4-MyD88 interaction inhibition in cells. HeLa CL3-4 TLR4/MyD88 BLA complementation, FRET ratio. 200,000 compounds, 0.18% hits. inhibition, % at 8.4 µM. O00206+Q99836; in the data active means inhibition above about 25%;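 further: 0% = vehicle and 100% = reference inhibitor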
ABHD5-PLIN5 inh: ABHD5-PLIN5 protein interaction inhibition | Q00G26+Q8WTS1 | Split G. princeps luciferase complementation, luminescence, 4 h | inhibition, % at 4 µM | 360,000 compounds, 0.78% hits | AID 602281;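 active means inhibition above the mean inhibition across every tested compound plus 3 SD, cut at about 22% in these data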;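 further: 0% = DMSO only wells and the 100% control is not disclosed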
rCAG RNA binder: molecules binding r(CAG) RNA repeats; r(CAG) RNA repeat, TO-PRO-1 dye displacement fluorescence; inhibition, % at 3 µM; 370,000 compounds, 1.3% hits;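 active means inhibition above the plate cutoff, the mean of all test compounds on that plate plus 3 SD, cut at about 35% in these data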;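 further: 0% = DMSO alone and 100% = 100 µM mitoxantrone as full dye displacement; higher means more dye released from RNA so lower well fluorescence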
NOD2 RIPK2 PPI: blocks binding of human NOD2 to RIPK2; O43353; CHO BLA complementation NOD2-RIPK2, CCF4 ratio; inhibition, % at 4.98 µM; 360,000 compounds, 0.38% hits; AID 624267; in the data active means inhibition above about 21%;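 further: 0% = vehicle only and 100% = reference blocker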
Target sequence (O43353 whole entry, looked up): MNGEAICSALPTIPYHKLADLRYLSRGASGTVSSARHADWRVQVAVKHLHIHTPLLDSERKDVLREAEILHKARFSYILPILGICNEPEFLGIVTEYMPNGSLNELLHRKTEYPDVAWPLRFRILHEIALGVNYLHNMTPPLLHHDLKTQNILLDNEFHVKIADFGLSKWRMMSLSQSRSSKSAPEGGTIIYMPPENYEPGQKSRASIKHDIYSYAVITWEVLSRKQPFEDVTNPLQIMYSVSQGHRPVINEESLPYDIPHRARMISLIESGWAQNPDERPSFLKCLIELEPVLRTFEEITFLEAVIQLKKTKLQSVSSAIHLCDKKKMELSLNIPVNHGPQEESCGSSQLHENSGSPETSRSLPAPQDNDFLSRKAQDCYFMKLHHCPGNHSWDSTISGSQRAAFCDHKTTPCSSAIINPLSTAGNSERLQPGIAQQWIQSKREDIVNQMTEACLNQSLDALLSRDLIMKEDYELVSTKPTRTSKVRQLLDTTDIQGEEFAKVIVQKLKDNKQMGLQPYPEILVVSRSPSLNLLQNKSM
rCAG binder conf: r(CAG) RNA repeat binding, confirmation; 4,300 compounds, 70% hits; TO-PRO-1 dye displacement fluorescence; shares compounds with rCAG RNA binder; inhibition, % at 3 µM;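 active means inhibition above a per-plate cutoff, the mean inhibition of sample wells plus 3 SD, cut at about 35% in these data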;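 further: loss of TO-PRO-1 fluorescence as compound displaces dye from 1x1 AA loop RNA; 0% = DMSO only wells and 100% = 100 µM mitoxantrone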
DNA CAG counter: DNA CAG dye complex inhibition counter-screen; shares compounds with rCAG RNA binder; d(CAG) DNA oligo TO-PRO-1 dye displacement, fluorescence; inhibition, % at 3 µM; 4,300 compounds, 94% hits; AID 652068;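 active means inhibition above its plate's cutoff, the mean test-well inhibition plus 3 SD, cut at about 4.8% in these data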;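 further: 0% = DNA dye mix with DMSO and 100% = 100 µM mitoxantrone; hits displace the dye from DNA and so lower well fluorescence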
DNA CAG DR: counter-screen for rCAG binders: inhibitors of DNA CAG TO-PRO-1 complex; 250 compounds, 20% hits; AID 686960; IC50, µM; shares compounds with rCAG RNA binder; DNA CAG/GTC duplex TO-PRO-1 dye displacement fluorescence; in the data active means IC50 below about 10 µM
The depositor's hits bear a star; i = inactive; . = no result shown. Hits are enriched below; roughly 3.3% of the tested compounds scored in any of these assays.

SMILES	PRMT1 inh	TLR9-MyD88 inh	TLR4-MyD88 BLA	ABHD5-PLIN5 inh	rCAG RNA binder	NOD2 RIPK2 PPI	rCAG binder conf	DNA CAG counter	others
CS(=O)(=O)c1ccc(-c2nnc(NC(=O)c3ccc(S(=O)(=O)N4CCCC4)cc3)o2)cc1	1.9	-9.7	.	-4.1	35.8*	13.9	15.8	4.7*
Cc1ccc(-c2nnc(SCC(=O)c3ccc(O)c(O)c3)n2-c2ccc(Cl)cc2)cc1	1.9	.	.	.	40.9*	.	42.6*	17.4*
COc1ccc(OC)c(C=C2CCc3ccccc3C2=O)c1	-0.4	.	.	7.8	3.7	-8.0	.	.
COc1ccccc1NC(=O)C1=C(C)NC(SCC(=O)Nc2ccc(C(=O)O)cc2)=C(C#N)C1c1cccs1 (centres undefined)	-2.6	-2.3	.	5.8	46.3*	-2.4	39.4*	12.3*
O=C(N=C1SC2CS(=O)(=O)CC2N1Cc1ccccc1)C1CC1 (centres undefined)	0.6	-1.8	.	3.2	0.4	-5.5	.	.
CCCCCCC(=O)Nc1ccc(S(=O)(=O)Nc2onc(C)c2C)cc1	6.3	3.9	.	0.9	18.0	5.3	.	.
CCOC(=O)c1c(C)n(S(=O)(=O)c2ccc(C)cc2)c2ccc(O)c(C(=O)O)c12	-3.5	-8.3	.	0.3	65.9*	-1.8	64.1*	27.4*
Cc1ccc(S(=O)(=O)N(C)C)cc1NC(=O)c1cc(S(=O)(=O)N2CCCCC2)ccc1N1CCOCC1	-0.4	0.8	.	9.1	1.2	-7.2	.	.
Nc1ncc(Br)cc1S(=O)(=O)Nc1cc(C(F)(F)F)cc(C(F)(F)F)c1	7.3	-8.6	.	-6.3	80.8*	-12.5	65.0*	27.0*	DNA CAG DR=i
CCOC(=O)c1c(N2C(=O)Nc3ccccc3N2O)sc2c1CCCC2	-0.2	3.9	-1.5	4.6	37.7*	-0.5	30.4	6.7*
COc1cccc(C2C(C(=O)c3cc4ccccc4o3)=C(O)C(=O)N2c2cc(C)on2)c1OC (centres undefined)	2.1	2.2	9.6	-18.5	50.7*	-1.2	44.5*	11.6*
Cc1sc(NC(=O)CN2C(=O)NC3(CCCC3)C2=O)nc1-c1ccc(F)cc1	5.2	-3.6	.	-2.9	-3.8	-5.0	.	.
O=C(NCc1ccccc1)[C@@H]1CCCN1C(=O)[C@H]1CCCN1C(=O)N1CCCCC1	-0.5	.	.	.	1.8	.	.	.
COc1cccc(NC(=O)Nc2nc(SC(C)(C)C)ns2)c1	1.7	8.9	.	-15.3	73.8*	-1.7	41.0*	32.5*
CCOc1ccc(C(=O)NCC(=O)N2CCC3(CC2)NCCc2[nH]cnc23)cc1	-1.1	-7.3	.	3.7	-1.9	-6.0	.	.
O=C(O)c1cccc(Nc2nc(C(F)(F)F)nc3ccccc23)c1	1.8	6.6	-2.8	2.9	15.5	-4.8	.	.
CCC(SC1=N/C(=C/c2ccccc2OC)C(=O)N1c1ccccc1)C(=O)Nc1cc(C)on1 (centres undefined)	1.6	-1.5	-1.3	-9.2	11.4	-3.7	.	.
Cc1c(Nc2nc3ccccc3nc2NS(=O)(=O)c2cccc(Cl)c2)c(=O)n(-c2ccccc2)n1C	2.0	-1.6	-2.9	-3.3	52.4*	-3.6	47.9*	15.1*
COc1ccc(/C=N/N2CCOCC2)cc1COc1ccc(Cl)cc1	-1.3	-0.5	-10.8	-6.3	-0.4	-4.3	.	.
Cc1ccccc1Br	2.2	.	.	.	-0.2	.	.	.
Cc1cccc(NS(=O)(=O)c2nnc(NC(=O)c3ccc(C)c(C)c3)s2)c1	4.1	11.9	.	-2.9	40.9*	-5.6	36.7*	14.5*
Cc1noc(NS(=O)(=O)c2ccc(NC(=O)c3cc(-c4ccccc4Cl)nc4ccccc34)cc2)c1C	5.7	2.8	-6.1	2.3	83.3*	-1.3	75.1*	34.2*	DNA CAG DR=8.53*
CC(C)S(=O)(=O)c1nsc2nc(=O)c(/C=C3\C=Nc4ccccc43)c(N)n12	-0.8	-7.2	-7.0	5.7	87.6*	-6.9	85.1*	55.4*
CC1(C)OC(=O)C2=C(CC(CCc3ccccc3)OC2c2ccc(F)cc2)O1 (centres undefined)	2.6	.	.	.	3.3	.	.	.
O=[N+]([O-])c1ccc(NN=Cc2ccccc2O)nc1	-0.1	14.5	.	3.9	11.1	19.4	.	.
SMILES	PRMT1 inh	TLR9-MyD88 inh	TLR4-MyD88 BLA	ABHD5-PLIN5 inh	rCAG RNA binder	NOD2 RIPK2 PPI	rCAG binder conf	DNA CAG counter	others
S=C(NCC1CCCO1)N1CCN(c2ccccc2)CC1 (centres undefined)	-2.0	5.3	-0.7	-1.9	-0.8	-7.5	.	.
CCN1C[C@@H]2[C@@H]3C(=O)N(C)C(=O)[C@@H]3[C@](Cc3ccccc3)(C1=O)N2C(=O)c1ccc(Br)cc1	0.0	-2.3	.	5.8	-5.8	-6.8	.	.
O=C1c2cc(Br)ccc2N(Cc2ccc(Br)cc2)S(=O)(=O)C1c1cc(Cl)c(Cl)cc1[N+](=O)[O-] (centres undefined)	.	-1.6	.	3.1	.	-11.5	.	.
CN(C)S(=O)(=O)c1ccc(Cl)c(NC(=O)COC(=O)/C=C/c2ccco2)c1	2.5	-9.0	-2.0	19.2	1.4	5.0	.	.
CCCCC(O)(CCCC)C(=O)NN(C(=O)c1cccnc1Cl)c1ccccc1	-4.5	0.9	.	-4.8	-4.2	-2.7	.	.
CCOC(=O)C1=C(O)/C(=C/c2ccc(OCC(=O)O)c(OC)c2)SC1=Nc1ccc(OC)cc1	0.0	8.3	-7.2	5.7	51.7*	-11.8	65.3*	20.4*
Cc1sc2nc(CN3CCOCC3)nc(Cl)c2c1C	-1.2	0.7	6.9	1.4	-1.3	1.0	.	.
Cc1ccc2nc(N/C(=N/S(=O)(=O)c3cccs3)c3ccccc3Cl)sc2c1	-1.4	-5.7	-27.1	-3.1	71.4*	-2.0	51.3*	18.6*
Cc1[nH]n(-c2ncc(-c3ccccc3)s2)c(=O)c1C(c1ccc(Cl)cc1)C(C#N)C#N (centres undefined)	6.0	-16.6	-9.7	-0.7	45.6*	1.6	80.6*	48.5*
COC(=O)c1cc(NS(=O)(=O)c2ccc(Cl)c(N3C(=O)c4ccc(C(=O)O)cc4C3=O)c2)cc(C(=O)OC)c1	4.2	2.8	.	7.5	51.7*	-4.2	45.3*	13.3*
O=C(O)C1CCCN1c1nc(-c2ccc(Cl)c(Cl)c2)cc(C(F)(F)F)n1 (centres undefined)	-2.3	-7.5	.	0.3	43.6*	4.8	43.0*	12.2*	DNA CAG DR=>29.9
CCCCc1ccc(S(=O)(=O)NC(=O)C2(C)CCN2C(=O)CCc2cccs2)cc1 (centres undefined)	-0.4	.	.	-11.1	43.6*	5.8	35.7*	9.9*
O=C(O)c1ccc(N/N=C/c2ccc(-c3ccccc3Cl)o2)cc1	1.8	-3.1	.	-1.5	64.7*	9.3	41.4*	11.3*
COc1cccc(-n2sc3c(c2=S)-c2cc(OC)ccc2NC3(C)C)c1	-1.1	-8.9	9.0	-1.0	3.9	1.4	.	.
